In the library only some 4.7% were active in any assay of this set; here they are far more common.
Efflux pump mplx = blocks antifungal efflux pumps in multiplex yeast assay; S. cerevisiae Candida pump triplex, Nile Red efflux; inhibition, % at 10 µM; actives 0.44% (n = 330,000); AID 485275;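 active means plate passing quality check with inhibition over a set limit, or well fluorescence over plate mean plus 4 SD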;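 further: Nile Red retained in pooled yeast measured as flow cytometry median fluorescence; higher means more Nile Red kept so more efflux inhibition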
PABP FP inh = PABP-poly(A) binding inhibition; P11940; inhibition, % at 35 µM; PABP-poly(A) RNA binding, fluorescence polarization; actives 1% (n = 290,000);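 further: calls also rest on retests at 20 µM and on dose response follow-up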
ALR inh = blocks human ALR sulfhydryl oxidase activity; purified ALR, DTT oxidation, H2O2 HRP-luminol luminescence; actives 3.8% (n = 290,000); inhibition, % (test concentration not listed);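 active means mean replicate inhibition above about 79%, with every replicate also reaching it, limit read from the data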
Target sequence (P55789 whole entry, looked up): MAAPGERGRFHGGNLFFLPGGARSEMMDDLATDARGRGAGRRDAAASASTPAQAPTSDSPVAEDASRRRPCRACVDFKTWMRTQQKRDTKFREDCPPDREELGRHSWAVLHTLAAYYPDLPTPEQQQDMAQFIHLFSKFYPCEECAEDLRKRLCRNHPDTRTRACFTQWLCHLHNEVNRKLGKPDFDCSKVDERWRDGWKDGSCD
eIF4H FP inh = inhibitors of RNA binding by human eIF4H; eIF4H fluorescence polarization binding assay; actives 0.94% (n = 290,000); Q15056; inhibition, % at 35 µM;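 further: calls also rest on retests at 20 µM and on dose response follow-up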
PABP1 MLLE inh = blocks PAM2 peptide binding to the PABP1 MLLE domain; GST-MLLE / FITC-PAM2 fluorescence polarization; inhibition, % at 20 µM; actives 0.36% (n = 360,000); in the data active means inhibition above about 35%, passing the limit was not always enough
SUMO HTRF inh = inhibitors of human SUMOylation (UBC9); P63279; HTRF SUMOylation assay, SAE1/SAE2 + UBC9, in vitro; inhibition, % at 35 µM; actives 0.36% (n = 290,000); AID 2006; in the data active means inhibition above about 50%, passing the limit was not always enough
Target sequence (P63279 whole entry, looked up): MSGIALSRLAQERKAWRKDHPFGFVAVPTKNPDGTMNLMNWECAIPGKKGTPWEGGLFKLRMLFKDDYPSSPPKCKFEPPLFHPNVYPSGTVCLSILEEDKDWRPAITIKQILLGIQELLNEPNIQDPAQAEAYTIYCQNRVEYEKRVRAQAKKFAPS
Cmpd fluor yeast = counter-screen for efflux pump inhibitors: compound fluorescence | AID 588517 | fluorescence ratio to DMSO, % at 10 µM | actives 4% (n = 1,700) | S. cerevisiae AD/pABC3, flow cytometry | shares compounds with Efflux pump mplx;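 active means fluorescence ratio to DMSO above its plate's cutoff, the plate mean ratio plus 5 SD, cut at about 210% in these data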;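 further: unstained yeast with no Nile Red so the signal is compound autofluorescence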
Mdr1 pump inh = Candida Mdr1 efflux pump inhibition. shares compounds with Efflux pump mplx. S. cerevisiae AD/CaMDR1, Nile Red efflux, flow cytometry. inhibition, % at 10 µM. actives 1% (n = 1,700). AID 588518; in the data active means inhibition above about 26%;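 further: higher means more Nile Red retained so more efflux inhibition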
CaCdr2 efflux inh = blocks the Candida albicans Cdr2 efflux pump in yeast; shares compounds with Efflux pump mplx; Nile Red retention ratio vs DMSO, % at 10 µM; S. cerevisiae AD/CaCDR2, Nile Red retention, flow cytometry; actives 4% (n = 1,700); in the data active means Nile Red retention ratio vs DMSO above about 190%;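 further: higher ratio means more blocking of Cdr2 efflux of the dye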
Cdr1 pump inh = blocks the Candida albicans Cdr1 efflux pump in yeast | AID 588522 | actives 1% (n = 1,700) | shares compounds with Efflux pump mplx | inhibition, % at 10 µM | S. cerevisiae AD/CaCDR1, Nile Red efflux, flow cytometry;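 active means inhibition above the screen-wide mean plus twice its standard deviation, cut at about 32% in these data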
Of the large screens only hits and unclear results are named; the others gave an inactive call (follow-up assays come after a bar, where shown). Unless noted, how the calls were made is not given here.

COCCSc1ccccc1C(=O)N1CCc2ccccc2C1	none
CC(C)C[C@@H](CSc1ccccc1)N1CCN(CCc2ccccc2)CCC1=O	none
O=C(CCNC(=O)c1ccccc1Cl)Nc1ccc2c(c1)OCCO2	none (no result: Efflux pump mplx, PABP FP inh, ALR inh, eIF4H FP inh, SUMO HTRF inh)
COc1cccc(NC(=O)C(=O)N/N=C/c2cc(C)n(-c3ccc(Cl)c(Cl)c3)c2C)c1	Efflux pump mplx 0.7 | Cmpd fluor yeast inactive | Mdr1 pump inh inactive | CaCdr2 efflux inh inactive | Cdr1 pump inh inactive
COc1ccc(N)cc1C#N	Efflux pump mplx 0.7 | Cmpd fluor yeast inactive | Mdr1 pump inh inactive | CaCdr2 efflux inh inactive | Cdr1 pump inh inactive
CC(C)(C)N1C(=O)[C@H]2[C@@H](c3ccc(Br)cc3)N3C(=O)N(c4cccc(Cl)c4)C(=O)[C@@]3(Cc3ccccc3)[C@H]2C1=O	none (no result: PABP FP inh, eIF4H FP inh, SUMO HTRF inh)
CS(=O)(=O)Nc1ccc2c(c1)[C@H]1C[C@H](CC(=O)NCc3cccc(F)c3)O[C@@H](CO)[C@H]1O2	none (no result: Efflux pump mplx, PABP FP inh, ALR inh, eIF4H FP inh, SUMO HTRF inh)
CC(C)N1CCC(N2CCN(CCCn3cccn3)CC2CCO)CC1 (stereo not given)	none (no result: ALR inh)
COc1ccc(C23CC4CC(CC(C(=O)O)(C4)C2)C3)c(F)c1	none
COc1cccc(-c2c(C(=O)N/N=C(\C)c3ccc(Cl)s3)nnn2-c2nonc2N)c1	Efflux pump mplx 4.6 | Cmpd fluor yeast inactive | Mdr1 pump inh inactive | CaCdr2 efflux inh inactive | Cdr1 pump inh inactive
O=C(O)CC/C(=N\NC(=O)c1ccccc1Br)c1ccccc1	Efflux pump mplx 18 | Cmpd fluor yeast inactive | Mdr1 pump inh inactive | CaCdr2 efflux inh inactive | Cdr1 pump inh inactive
Cc1cc(C(=O)Cn2cnc3ccc(Cl)cc3c2=O)c(C)n1C1CC1	none (no result: Efflux pump mplx, PABP FP inh, ALR inh, eIF4H FP inh, SUMO HTRF inh)
COc1ccc(-c2nsc(C(=O)N(c3ccc(F)cc3)C(C(=O)NC3CCCC3)c3ccc(OC)cc3)c2N)cc1 (stereo not given)	Efflux pump mplx 0.3 | Cmpd fluor yeast inactive | Mdr1 pump inh inactive | CaCdr2 efflux inh inactive | Cdr1 pump inh inactive
CCn1cc(C(=O)NC(=S)Nc2ccccc2Br)cn1	none
COc1cccc(/C=C2\Oc3cc(OC(=O)N4CCOCC4)ccc3C2=O)c1	none
Cc1cc(NC(=O)COc2ccc3ccccc3c2)no1	none
CN(C(=O)CSc1ncccn1)C1CCS(=O)(=O)C1 (stereo not given)	Efflux pump mplx 5.3 (no result: ALR inh) | Cmpd fluor yeast inactive | Mdr1 pump inh inactive | CaCdr2 efflux inh inactive | Cdr1 pump inh inactive
Cn1c(-c2ccccc2)cnc1SCC(=O)N1CCCc2ccccc21	Efflux pump mplx 15.2 | Cmpd fluor yeast inactive | Mdr1 pump inh inactive | CaCdr2 efflux inh inactive | Cdr1 pump inh inactive
COc1c(C)cc(Br)cc1C(=O)Nc1ccccc1N1CCN(C(=O)c2ccccc2)CC1	Efflux pump mplx 1.0 | Cmpd fluor yeast inactive | Mdr1 pump inh inactive | CaCdr2 efflux inh inactive | Cdr1 pump inh inactive
COc1cccc(-c2nc(CS(=O)(=O)CC(=O)N3CCCCC3)c(C)o2)c1	none
COc1cc(N)ccc1Cc1ccc(N)cc1OC	Efflux pump mplx 0.5, ALR inh 96.6 | Cmpd fluor yeast inactive | Mdr1 pump inh inactive | CaCdr2 efflux inh inactive | Cdr1 pump inh inactive
S=c1[nH]c2ccc(Cl)cc2[nH]1	none
CCCN1C(=O)C(=O)N(CC(=O)c2cc(C)n(C3CC3)c2C)C1=O	none (no result: PABP FP inh, ALR inh, eIF4H FP inh, SUMO HTRF inh)
COC(=O)c1cccc(-n2nnnc2SCC(=O)Nc2nc3c(s2)CCCC3)c1	Efflux pump mplx 1.5 | Cmpd fluor yeast inactive | Mdr1 pump inh inactive | CaCdr2 efflux inh inactive | Cdr1 pump inh inactive
N#C/C(=C\c1ccc([N+](=O)[O-])o1)C(=O)Nc1ccc(F)cc1	Efflux pump mplx 1.6 | Cmpd fluor yeast 275.0 | Mdr1 pump inh inactive | CaCdr2 efflux inh inactive | Cdr1 pump inh inactive
CCN(Cc1nc2cc(Cl)ccc2c(=O)[nH]1)C(=O)c1cccc(OCc2c(C)noc2C)c1	Efflux pump mplx 1.6 (no result: PABP FP inh, eIF4H FP inh, SUMO HTRF inh) | Cmpd fluor yeast inactive | Mdr1 pump inh inactive | CaCdr2 efflux inh inactive | Cdr1 pump inh inactive
CCOc1ccc(CCNC(=O)COC(=O)c2cc([N+](=O)[O-])ccc2N2CCOCC2)cc1OCC	Efflux pump mplx 9.2 | Cmpd fluor yeast inactive | Mdr1 pump inh inactive | CaCdr2 efflux inh inactive | Cdr1 pump inh inactive
O=C(NCCN1CCOCC1)c1cccc(S(=O)(=O)N2CCCCC2)c1	none
N#Cc1ccccc1NC(=O)c1ccc2c(c1)OCCO2	none
CN(Cc1ccccc1F)c1cc2c(c3c1ccn3C)C1CCC2C1 (stereo not given)	none (no result: Efflux pump mplx, PABP FP inh, ALR inh, eIF4H FP inh, SUMO HTRF inh)
Cc1ccc(C(=O)OCN2C(=O)c3ccccc3C2=O)c(O)c1	none
O=C(CCC(=O)OCCCC(F)(F)C(F)(F)F)Nc1ccccc1	none
CC(=O)Nc1ccccc1OCC(=O)NCC(F)(F)F	Efflux pump mplx 0.6 | Cmpd fluor yeast inactive | Mdr1 pump inh inactive | CaCdr2 efflux inh inactive | Cdr1 pump inh inactive
Nc1nonc1-n1nnc(C(=O)N/N=C/c2ccc(OCc3ccccc3)cc2)c1COc1ccc(F)cc1	none
S=C(Cc1ccccc1)Nc1ccccc1	none (no result: Efflux pump mplx, PABP FP inh, ALR inh, eIF4H FP inh, SUMO HTRF inh)
Cc1ccc(C)c(Cn2nnc3c(=O)[nH]c(C4CCN(S(=O)(=O)c5ccc(S(=O)(=O)NC6CC6)cc5)CC4)nc32)c1	Efflux pump mplx 3.1 | Cmpd fluor yeast inactive | Mdr1 pump inh inactive | CaCdr2 efflux inh inactive | Cdr1 pump inh inactive
COc1ccc(CNC(=O)C(=O)NCC2OCCN2S(=O)(=O)c2ccc(OC)cc2)cc1 (stereo not given)	none (no result: ALR inh) | Cmpd fluor yeast inactive | Mdr1 pump inh inactive | CaCdr2 efflux inh inactive | Cdr1 pump inh inactive
CC(=C/C(=O)O)/C=C/c1ccco1	Efflux pump mplx 2.4 | Cmpd fluor yeast inactive | Mdr1 pump inh inactive | CaCdr2 efflux inh inactive | Cdr1 pump inh inactive
O=C(c1ccc(N2CCOCC2)cc1)N1CCCC(Nc2ccccc2)C1 (stereo not given)	none
Cc1oc2ccc(NS(=O)(=O)c3ccc(F)cc3)cc2c1C(=O)O	none
CC1(OC(=O)C2CCCC2)C(=O)C=C2C=C(c3ccsc3)N(CC3CC3)C=C2C1=O (stereo not given)	none (no result: ALR inh)
CCN1CCN(C2=CC3=CC(=C(C#N)C#N)CCC3CC2)CC1 (stereo not given)	eIF4H FP inh inconclusive (no result: Efflux pump mplx, ALR inh) | Cmpd fluor yeast inactive | Mdr1 pump inh inactive | CaCdr2 efflux inh 203 | Cdr1 pump inh inactive

Bioassay records (PubChem BioAssay)
